{"source": "ChEMBL document CHEMBL4513135", "about": "“CO-ADD screening of IQOG CSIS (Spain) compounds”", "note": "Results with a measured potency or affinity are listed apart.", "data": [{"system": "Cryptococcus neoformans", "settings": "Concentration 32 ug.mL-1; ASSAY_TEST Inhibition of Fungal Growth; detection method Resazurin; Absorption (OD600-OD570); plate type 384well; NBS; CORNING #3640", "units": {"Inhibition": "%"}, "values": [{"smiles": "COC(=O)C(=Cc1ccc(OC)cc1)NC(C)=O", "Inhibition": -2.55}, {"smiles": "c1ccc(-c2nc3c4cnn(-c5ccccc5)c4ncn3n2)cc1", "Inhibition": -6.06}, {"smiles": "COC(=O)C(C#N)=Cc1ccccc1", "Inhibition": -2.58}, {"smiles": "COc1ccc(C2c3ccc4ccccc4c3OC(=NBr)C2(Br)C#N)cc1OC", "note": "(stereo not given)", "Inhibition": -80.16}, {"smiles": "N#Cc1c(N)nc(N2CCOCC2)c(C#N)c1-c1ccccc1", "Inhibition": -3.16}, {"smiles": "Cn1ccnc1C1C2=C(CC(C)(C)CC2=O)Oc2nc3c(c(N)c21)CCC3", "note": "(stereo not given)", "Inhibition": -62.95}, {"smiles": "COc1ccc(C2c3ccc4ccccc4c3OC(=NBr)C2(Br)C#N)cc1", "note": "(stereo not given)", "Inhibition": -24.77}, {"smiles": "COc1ccccc1C1C(C#N)=C(N)Oc2ccc3ccccc3c21", "note": "(stereo not given)", "Inhibition": -18.76}, {"smiles": "CC1CN(C)c2c(C#N)c(-c3ccccc3)c(C#N)c(=N)n21", "note": "(stereo not given)", "Inhibition": -66.3}, {"smiles": "O=C1OC(c2ccccc2)=NC1=Cc1ccccc1Cl", "Inhibition": -1.51}, {"smiles": "C#CCN(C)Cc1cc2cc(OCCCC3CCN(C(=O)OC(C)(C)C)CC3)ccc2n1C", "Inhibition": -6.45}, {"smiles": "COC1=C(C#N)CC(C)C(=O)N1", "note": "(stereo not given)", "Inhibition": -33.52}, {"smiles": "Cc1ccc(C2c3ccc4ccccc4c3Oc3nc4c(c(N)c32)CCCC4)cc1", "note": "(stereo not given)", "Inhibition": 5.66}, {"smiles": "O=Cc1cc2ccccc2nc1Cl", "Inhibition": -7.31}, {"smiles": "C#CCN(C)c1ncc(C#N)c(N)n1", "Inhibition": -42.08}, {"smiles": "C=C1CN(C)c2c(C#N)c(-c3ccccc3)c(C#N)c(=N)n21", "Inhibition": -51.34}, {"smiles": "CN(C)c1nc(Cl)c(C#N)c(-c2ccccc2)c1C#N", "Inhibition": -9.38}, {"smiles": "ClCCC1CCN(Cc2ccccc2)CC1", "Inhibition": -7.64}, {"smiles": "Cc1nc(NCc2ccccc2)c2cnn(-c3ccccc3)c2n1", "Inhibition": -3.46}, {"smiles": "COc1ccc2cc(C3C(C(C)=O)=C(C)Oc4nc5c(c(N)c43)CCC5)c(Cl)nc2c1", "note": "(stereo not given)", "Inhibition": -0.43}, {"smiles": "CCOC(=O)c1cc(C#N)c(N)nc1C", "Inhibition": -17.38}, {"smiles": "OCc1cc2ccccc2[nH]1", "Inhibition": -4.31}, {"smiles": "C#CCN(C)Cc1cc2cc(OCCCC3CCN(Cc4ccc(C#N)cc4)CC3)ccc2n1C", "Inhibition": -50.05}, {"smiles": "CC1=C(C(=O)O[C@@H]2C[C@@]3(C)CC[C@H]2C3(C)C)C(c2ccccc2)C(C#N)=C(N)O1", "note": "(stereo not given in full)", "Inhibition": -2.45}, {"smiles": "CC(C)CC(C)NNC(=O)c1cc2ccccc2[nH]1", "note": "(stereo not given)", "Inhibition": -6.14}, {"smiles": "CCOC(N)=CC#N", "Inhibition": -10.57}, {"smiles": "C=C1CN(C)c2c(C#N)c(-c3ccccc3)c(C#N)c(=O)n21", "Inhibition": -24.16}, {"smiles": "Cc1nc(Nc2ccccc2)c2c(C)nn(-c3ccccc3)c2n1", "Inhibition": -3.19}, {"smiles": "CN(C)c1cccc(C(=O)c2cccc(N(C)C)c2)c1", "Inhibition": -8.01}, {"smiles": "CCOC(=O)C1=C(C)Oc2nc3c(c(N)c2C1c1nccn1C)CCC3", "note": "(stereo not given)", "Inhibition": -84.25}, {"smiles": "COc1ccccc1C1c2ccc3ccccc3c2OC(=NBr)C1(Br)C#N", "note": "(stereo not given)", "Inhibition": -47.56}, {"smiles": "C#CCN(C)c1nc(Sc2ccccc2)c(C#N)c(-c2ccccc2)c1C#N", "Inhibition": -1.7}, {"smiles": "CCOC(=O)c1cc2ccccc2[nH]1", "Inhibition": -5.94}, {"smiles": "O=C1C=C(Nc2ccccc2)C(=O)N1c1ccccc1", "Inhibition": -3.49}, {"smiles": "COc1ccc2c(c1)cc(/C=C/[N+](=O)[O-])n2C", "Inhibition": 4.17}, {"smiles": "N#Cc1c(N)nc(N2CCC(Cc3ccccc3)CC2)c(C#N)c1-c1ccccc1", "Inhibition": -30}, {"smiles": "N#CC1(Br)C(=NBr)Oc2c(ccc3ccccc23)C1c1ccc([N+](=O)[O-])cc1", "note": "(stereo not given)", "Inhibition": -87.41}, {"smiles": "N#Cc1c(NC2CCC(Cc3ccccc3)CC2)nc(NC2CCN(Cc3ccccc3)CC2)c(C#N)c1-c1ccccc1", "note": "(stereo not given)", "Inhibition": -20.4}, {"smiles": "N#Cc1cc(Br)cc(Br)c1N", "Inhibition": -9.46}, {"smiles": "Clc1ccc(-c2cn3ccccc3n2)cc1", "Inhibition": -7.53}]}]}
